ALR inh – human ALR oxidase inhibition via reduced H2O2. P55789. purified ALR, DTT oxidation, H2O2 HRP-luminol luminescence. inhibition, % (test concentration not listed). 3.8% of 290,000 active;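 active means mean replicate inhibition above about 79%, with every replicate also reaching it, limit read from the data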
Target sequence (P55789 whole entry, looked up): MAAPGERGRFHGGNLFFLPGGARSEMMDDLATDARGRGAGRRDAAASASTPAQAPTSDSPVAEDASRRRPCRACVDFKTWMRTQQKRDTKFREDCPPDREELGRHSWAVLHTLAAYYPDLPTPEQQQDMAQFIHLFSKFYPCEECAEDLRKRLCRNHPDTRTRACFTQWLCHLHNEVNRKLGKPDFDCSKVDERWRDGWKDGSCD
PREPL inh – inhibits the human prolyl oligopeptidase-like enzyme; Q4J6C6; recombinant PREPL, fluorescence polarization activity-based probe; inhibition, % at 5.96 µM; 0.68% of 320,000 active;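 further: 0% = enzyme with DMSO and 100% = wells lacking enzyme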
CHT inh – inhibitors of human choline transporter CHT | B-score at 10 µM | CHT-expressing cells, membrane potential dye, choline response; active compounds read low | 0.86% of 310,000 active | Q9GZV3;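 active means B-score over 3 SD under the library average, and starting fluorescence ratio not unusually high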;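 further: choline stimulus applied at its EC90 after an EC20 pre-addition; B-score computed on integrated fluorescence ratio after choline addition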
AI-2 QS mod – Vibrio harveyi AI-2 quorum sensing modulation. Vibrio harveyi JMH597 AI-2 luminescence/OD600 ratio, 9 h; active compounds read low; strain lacks LuxN and CqsS sensors; 0 = neutral-control median. activity change, % at 7.5 µM. 0.4% of 300,000 active. AID 2094; in the data active means activity change below about -75%, passing the limit was not always enough;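 further: luminescence divided by OD600 gain over 9 h not by final OD600 alone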
CHT allo act – allosterically activates the human high affinity choline transporter; Q9GZV3; CHT-expressing cells, membrane potential dye, choline EC20; active compounds read high; LV-AA mutant CHT in HEK293 cells; B-score at 10 µM; 0.49% of 310,000 active;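 active means initial fluorescence not abnormally high and integrated response B-score, plate-corrected, over 3 SD above library mean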
PREPL confirm – human PREPL inhibition, confirmation. shares compounds with PREPL inh. AID 2803. inhibition, % at 5.96 µM. recombinant PREPL, fluorescence polarization activity probe. 67% of 2,000 active;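 further: 0% = protein with DMSO and 100% = wells lacking protein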
* marks the source's active call; other numbers are inactive results. Most compounds without a hit are left out; they make up all but 5% or so of the library. Unless noted, no stated cut-off is given here; in the data, active means inhibition above about 43%; inactive means the rest.

`Nc1nc(SCC(=O)Nc2cccc(Oc3ccccc3)c2)n[nH]1` gave ALR inh -5.3, PREPL inh -2.8, CHT inh inactive, AI-2 QS mod 26.4 and CHT allo act inactive.
CSc1ccccc1NC(=O)CSc1cccc[n+]1[O-] was read as ALR inh -3.0 and PREPL inh 1.3.
`COc1ccc(CNC(=O)Cc2c(C(=O)O)[nH]c3ccccc23)c(OC)c1` gave ALR inh -0.1, PREPL inh 125.6*, CHT inh inactive, AI-2 QS mod 25.2, CHT allo act inactive and PREPL confirm 2.6.
For O=C1N[C@@H](Cc2c[nH]c3ccccc23)COC(=O)[C@@H](Cc2ccc(F)cc2)C/C=C\C[C@H]1CC(=O)N(CCO)Cc1ccccc1 the results were ALR inh 3.2, PREPL inh 61.5* and PREPL confirm 53.0*.
Screening COc1cccc(C(=O)Nc2nc(-c3ccc4c(c3)OCO4)cs2)c1 returned ALR inh 50.5, PREPL inh 11.2, CHT inh inactive, AI-2 QS mod -5.0 and CHT allo act inactive.
`COc1ccc(OC)c(N(/C(N)=N/c2nc(C)cc(C)n2)S(=O)(=O)c2ccc(NC(C)=O)cc2)c1` gave PREPL inh 18.2, CHT inh inactive, AI-2 QS mod 25.3 and CHT allo act inactive.
Cc1ccccc1-c1nc(CN2CCC(C(=O)N3CCN(c4ccccn4)CC3)CC2)c(C)o1 was read as ALR inh -12.4, PREPL inh 49.3*, CHT inh inactive, AI-2 QS mod 21.7, CHT allo act inactive and PREPL confirm 43.0.
Screening CSc1nnc(-c2ccc(C(F)(F)F)nc2C)o1 returned ALR inh -3.0, PREPL inh -5.0, CHT inh inactive, AI-2 QS mod 0.7 and CHT allo act inactive.
`Cc1nc2ccccc2c(=O)n1/N=C/c1ccc(O)c(O)c1O` gave ALR inh 98.5*, PREPL inh 45.3*, CHT inh inactive, AI-2 QS mod 59.0, CHT allo act inactive and PREPL confirm 38.2.
O=C(OCC(=O)N1CCN(c2ccc(F)cc2)CC1)c1cnc2ccccc2n1 was read as ALR inh -6.5, PREPL inh 49.3* and PREPL confirm 31.5.
`CC(=O)Nc1ccc(N/C=C/C(=O)C(C)(C)C)cc1` gave ALR inh -0.9, PREPL inh 7.2, CHT inh inactive, AI-2 QS mod -5.9 and CHT allo act inactive.
Screening NNc1ncnc2sc3c(c12)CCC3 returned ALR inh 5.9, PREPL inh 43.9*, CHT inh inactive, AI-2 QS mod 17.2, CHT allo act inactive and PREPL confirm 21.9.
O=C1CC(c2ccccc2)Oc2cc(O)cc(O)c21 (stereo unspecified) was read as ALR inh 0.8, PREPL inh -23.0, CHT inh inactive, AI-2 QS mod 23.6 and CHT allo act inactive.
Screening COc1ccc(OC)c(NC(=O)COC(=O)Cc2ccc(-c3ccccc3)cc2)c1 returned ALR inh -11.3, PREPL inh 26.3, CHT inh inactive, AI-2 QS mod 31.6 and CHT allo act inactive.
Cc1cc(N2CCOCC2)nc2ccc(NC(=O)CCC(=O)N3CCN(c4ccc(F)cc4)CC3)cc12 was read as ALR inh 5.0, PREPL inh 43.5*, CHT inh inactive, AI-2 QS mod 12.5, CHT allo act inactive and PREPL confirm 39.1.
O=C1N[C@@H](c2ccccc2)COC(=O)[C@@H](Cc2ccc(F)cc2)C/C=C\C[C@@H]1CC(=O)N(CCO)Cc1ccccc1 was read as ALR inh 2.3, PREPL inh 51.6* and PREPL confirm 40.7.
Screening COC(=O)/C(C#N)=C/c1c(N2CCN(c3ccc(OC)cc3)CC2)nc2c(C)cccn2c1=O returned ALR inh 3.8, PREPL inh 48.2*, CHT inh inactive, AI-2 QS mod 5.1, CHT allo act inactive and PREPL confirm 45.9*.
For CCOc1ccc(N(CC(=O)N2CCOCC2)S(=O)(=O)c2ccc(SC)cc2)cc1 the results were ALR inh -2.6, PREPL inh -2.5, CHT inh inactive, AI-2 QS mod 21.2 and CHT allo act inactive.
